From PubChem BioAssay (EPA / NIEHS)
The source made the active and inactive calls. How the source made its calls: active means hit-call score of the fitted dose curve at least 0.9, where 1 is the maximum; inactive means score below 0.9.

Columns and labels:
[1] = read-out: Interleukin-8 (IL8), CXCL8 (gene 3576); test: BSK_3C_IL8: BioMAP Diversity Plus: 3C Assay for Interleukin-8 (IL8) Biomarker Activity (AID 2283020); details: primary human endothelial cells (HUVEC); actives raise or lower the signal
How it was run: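 Primary human umbilical vein endothelial cells were dosed for 24 h. IL-8 was quantified by ELISA and fitted bidirectionally against DMSO. Cytotoxicity was assessed in parallel cultures by SRB staining at 560 nm.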

[2] = read-out: Monokine induced gamma interferon (MIG), CXCL9 (gene 4283); test: BSK_3C_MIG: BioMAP Diversity Plus: 3C Assay for Monokine induced gamma interferon (MIG) Biomarker Activity (AID 2283021); details: primary human endothelial cells (HUVEC); actives raise or lower the signal;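 on AC50: MIG protein level measured by immunoassay in the treated endothelial cultures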
How it was run: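 HUVEC primary endothelial cultures dosed with chemical; MIG quantified by ELISA at 24 h. Data fitted bidirectionally against DMSO control, with parallel SRB total-protein staining for cytotoxicity.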

[3] = BSK_3C_SRB: Viability Assessment in the BioMAP Diversity Plus: 3C Assay (AID 2283023); details: primary human endothelial cells (HUVEC);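 further: fitted both ways against DMSO so a hit may be signal rise or drop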
How it was run: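 Human umbilical vein endothelial cells in the 3C system, treated 24 h. Total protein measured by 0.1% sulforhodamine B staining after 10% TCA fixation, read at 560 nm; bidirectional fit versus DMSO.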

[4] = read-out: Matrix Metallopeptidase 1 (MMP1), MMP1 (gene 4312); test: BSK_BE3C_MMP1: BioMAP Diversity Plus: BE3C Assay for Matrix Metallopeptidase 1 (MMP1) Biomarker Activity (AID 2283024); details: primary human bronchial epithelial cells; actives raise or lower the signal
How it was run: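 Human primary bronchial epithelial cells (BE3C system) dosed for 24 h; MMP-1 quantified by ELISA. Bidirectional fit against DMSO; cytotoxicity tracked in parallel cultures by SRB total-protein staining.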

[5] = read-out: Pselectin, SELP (gene 6403); test: BSK_4H_Pselectin: BioMAP Diversity Plus: 4H Assay for Pselectin Biomarker Activity (AID 2283026); details: primary human endothelial cells (HUVEC); actives raise or lower the signal
How it was run: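 Primary human umbilical vein endothelial cells were treated 24 h, and cell-surface P-selectin was then quantified by ELISA. Bidirectional fit versus DMSO; cytotoxicity checked in parallel cultures by SRB total-protein staining.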

[6] = BSK_4H_SRB: Viability Assessment in the BioMAP Diversity Plus: 4H Assay (AID 2283027); details: primary human endothelial cells (HUVEC);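 further: cells exposed to compound for 24 h before staining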;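 on AC50: curves fitted both ways versus DMSO so AC50 may be loss or gain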
How it was run: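 Human umbilical vein endothelial cells were dosed with chemical and, after 24 h, fixed with 10% TCA, stained with 0.1% sulforhodamine B, and read at 560 nm to give total protein as a cytotoxicity measure. Bidirectional fitting relative to DMSO control.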

[7] = BSK_BE3C_SRB: Viability Assessment in the BioMAP Diversity Plus: BE3C Assay (AID 2283028); details: primary human bronchial epithelial cells;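 on AC50: fitted both ways so AC50 may mark signal gain or loss versus DMSO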
How it was run: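 Human bronchial epithelial primary cells in confluent culture, 24 h after chemical dosing; total protein by 0.1% SRB staining after 10% TCA fixation, read at 560 nm. Bidirectional fitting versus DMSO baseline.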

[8] = read-out: Human Leukocyte Antigen - DR isotype (HLADR), HLA-DRA (gene 3122); test: BSK_BE3C_HLADR: BioMAP Diversity Plus: BE3C Assay for Human Leukocyte Antigen - DR isotype (HLADR) Biomarker Activity (AID 2283032); details: primary human bronchial epithelial cells; actives raise or lower the signal
How it was run: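 Human primary bronchial epithelial cells (BE3C system) exposed to compound for 24 hours; cell-surface HLA-DR measured by ELISA, fitted bidirectionally relative to DMSO. Total protein by SRB in parallel cultures tracked cytotoxicity.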

[9] = read-out: Vascular cell adhesion molecule 1 (VCAM1), VCAM1 (gene 7412); test: BSK_4H_VCAM1: BioMAP Diversity Plus: 4H Assay for Vascular cell adhesion molecule 1 (VCAM1) Biomarker Activity (AID 2283033); details: primary human endothelial cells (HUVEC); actives raise or lower the signal
How it was run: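 Primary human umbilical vein endothelial cells, 4H stimulation system, treated for 24 h; cell-surface VCAM-1 quantified by ELISA. Bidirectional fitting against DMSO; cytotoxicity tracked by SRB total-protein staining in parallel cultures.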

[10] = read-out: Interferon-gamma inducible Protein 10 (IP10), CXCL10 (gene 3627); test: BSK_BE3C_IP10: BioMAP Diversity Plus: BE3C Assay for Interferon-gamma inducible Protein 10 (IP10) Biomarker Activity (AID 2283034); details: primary human bronchial epithelial cells; actives raise or lower the signal
How it was run: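 Primary human bronchial epithelial cells, with IP-10 measured by ELISA 24 hours after chemical dosing. Bidirectional fit against DMSO; cytotoxicity checked by SRB total protein staining in parallel cultures.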

[11] = read-out: Monokine induced gamma interferon (MIG), CXCL9 (gene 4283); test: BSK_BE3C_MIG: BioMAP Diversity Plus: BE3C Assay for Monokine induced gamma interferon (MIG) Biomarker Activity (AID 2283035); details: primary human bronchial epithelial cells; actives raise or lower the signal
How it was run: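 ELISA read-out of MIG in human lung bronchial epithelial primary cultures, 24 h post-dosing. Bidirectional curve fit vs DMSO baseline.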

[12] = read-out: Urokinase-type plasminogen activator receptor (uPAR), PLAUR (gene 5329); test: BSK_BE3C_uPAR: BioMAP Diversity Plus: BE3C Assay for Urokinase-type plasminogen activator receptor (uPAR) Biomarker Activity (AID 2283039); details: primary human bronchial epithelial cells; actives raise or lower the signal
How it was run: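 Primary human bronchial epithelial cells dosed for 24 h; uPAR quantified by ELISA with bidirectional fitting against DMSO. Overt cytotoxicity assessed in parallel cultures by SRB total-protein staining (0.1% SRB, 560 nm).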

[13] = read-out: Interleukin-6 (IL6), IL6 (gene 3569); test: BSK_CASM3C_IL6: BioMAP Diversity Plus: CASM3C Assay for Interleukin-6 (IL6) Biomarker Activity for (AID 2283040); details: primary human coronary artery smooth muscle cells; actives raise or lower the signal
[14] = read-out: Interleukin-8 (IL8), CXCL8 (gene 3576); test: BSK_CASM3C_IL8: BioMAP Diversity Plus: CASM3C Assay for Interleukin-8 (IL8) Biomarker Activity (AID 2283042); details: primary human coronary artery smooth muscle cells; actives raise or lower the signal;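 further: IL-8 protein level quantified by ELISA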
[15] = read-out: Macrophage colony-stimulating factor (MCSF), CSF1 (gene 1435); test: BSK_CASM3C_MCSF: BioMAP Diversity Plus: CASM3C Assay for Macrophage colony-stimulating factor (MCSF) Biomarker Activity (AID 2283044); details: primary human coronary artery smooth muscle cells; actives raise or lower the signal;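 further: M-CSF protein amount quantified by ELISA after 24 h exposure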
[16] = read-out: Monocyte Chemoattractant Protein-1 (MCP1), CCL2 (gene 6347); test: BSK_CASM3C_MCP1: BioMAP Diversity Plus: CASM3C Assay for Monocyte Chemoattractant Protein-1 (MCP1) Biomarker Activity (AID 2283046); details: primary human coronary artery smooth muscle cells; actives raise or lower the signal;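 further: MCP-1 level quantified by ELISA 24 h after dosing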
[17] = BSK_CASM3C_Proliferation: Cell Proliferation Assessment in the BioMAP Diversity Plus: CASM3C Assay (AID 2283047); details: primary human coronary artery smooth muscle cells;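 further: sub-confluent cells exposed 48 h before staining; fitted both ways against DMSO so gain or loss of cell number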
[18] = read-out: Monokine induced gamma interferon (MIG), CXCL9 (gene 4283); test: BSK_CASM3C_MIG: BioMAP Diversity Plus: CASM3C Assay for Monokine induced gamma interferon (MIG) Biomarker Activity (AID 2283048); details: primary human coronary artery smooth muscle cells; actives raise or lower the signal;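 further: MIG protein level measured by ELISA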
[19] = read-out: serum amyloid A (SAA), SAA1 (gene 6288); test: BSK_CASM3C_SAA: BioMAP Diversity Plus: CASM3C Assay for serum amyloid A (SAA) Biomarker Activity (AID 2283049); details: primary human coronary artery smooth muscle cells; actives raise or lower the signal;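 further: SAA protein level quantified by ELISA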
[20] = BSK_CASM3C_SRB: Viability Assessment in the BioMAP Diversity Plus: CASM3C Assay (AID 2283050); details: primary human coronary artery smooth muscle cells

Measured: AC50

CCCCCCCCCCCC#N
active: [1] 20.6 µM | [3] 34.1 µM | [5] 20.6 µM | [6] 30.3 µM | [9] 20.6 µM | [20] 29.3 µM
inactive: all other assays above

COc1ccc(CO)cc1
inactive: all assays above

Clc1ccc(-c2ccccc2)cc1
active: [3] 30.9 µM | [5] 28.2 µM | [6] 35.3 µM | [9] 32.9 µM
inactive: all other assays above

O=[N+]([O-])c1ccc(Cl)cc1
inactive: all assays above

C=CCN(CC=C)C(=O)C(Cl)Cl
inactive: all assays above

O=[N+]([O-])C=Cc1ccccc1
inactive: [19]
active: [1] 10 µM | [2] 11.4 µM | [3] 9.73 µM | [4] 11.3 µM | [5] 5.78 µM | [6] 5.27 µM | [7] 24.3 µM | [8] 1.56 µM | [9] 11.5 µM | [10] 2.48 µM | [11] 3.89 µM | [12] 5.37 µM | [13] 31.3 µM | [14] 20 µM | [15] 20 µM | [16] 27.6 µM | [17] 10.9 µM | [18] 27.1 µM | [20] 20 µM

c1ccc(Nc2ccc3ccccc3c2)cc1
active: [1] 31.9 µM | [2] 33 µM | [3] 30.2 µM | [6] 32.5 µM | [7] 30 µM | [8] 20 µM | [9] 29.5 µM | [10] 20 µM | [15] 20 µM | [17] 31.7 µM
inactive: [4] | [5] | [11] | [12] | [13] | [14] | [16] | [18] | [19] | [20]
